Several values for one entry are separate records, joined by “and”; a condition that tells them apart may be missing. Identical values can stand only once. Activity calls are given as the source filed them.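 Rule for the calls, unless noted: active = thallium flux through the channel raised or lowered by more than 3 SD from vehicle-only wells, actives on both sides; inactive = the rest.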

Assay [1] can be described thus: modulation of C. elegans fzo-1 (AID 1259413; call rule not given here;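 note: fzo-1 mutant C. elegans worms in liquid wells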). Particulars: C. elegans fzo-1 modulator screen, mean read-out; stronger effect = higher value.
Assay [2] is described as follows: viability loss with induced miR-34 in A549 – imaging, A549 dox-inducible miR-34, nuclei and caspase counts, primary screen (AID 1347080;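 active = compounds whose cell count with miR-34 switched on is under 0.7 times the count with it off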). Particulars: A549 miR-34 inducible, Hoechst nuclei count, 48 h.
Assay [3] in a line: MELAS cybrid and Rieske KO viability enhancers – cell-based, MELAS cybrids, Rieske KO mouse fibroblasts, CellTiter-Glo, primary screen (AID 1508586;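 active = mean z-score across replicates of 1.96 or higher in either the MELAS or the Rieske mutant cell line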;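 note: z relative to plate mean and SD of compound and empty wells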). Particulars: low glucose. For orientation: Cellular ATP, detected with luciferase, serves as a proxy for viable cell number.
Another assay relates to F380Y. Description: BK channel mutant inhibitors and activators – cell-based, U2OS BacMam, thallium flux, beta subunits, selectivity assay, profiling panel (AID 1259406).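 Note: initial slope of Thallos dye fluorescence rise after thallium is added; log ratio against the mean of 0.3% DMSO vehicle wells on the same plate.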 Particulars: U2OS BacMam BK variants, at 30 µM.
Another assay deals with F380Y/beta1. The assay is described as above. The note with it: U2OS BacMam BK variants, at 30 µM.
The next assay deals with F380Y/beta2Delta. The assay is described as above. The note with it: U2OS BacMam BK variants, at 30 µM.
Another assay concerns F380Y/beta4. Described as above. Particulars: U2OS BacMam BK variants, at 30 µM.
The target of assay [4] is Calcium-activated potassium channel subunit alpha-1 (Homo sapiens) + Leucine-rich repeat-containing protein 26 (Homo sapiens) (UniProt Q12791+Q2I0M4). The assay is described as above. Particulars: U2OS BacMam BK variants, F380Y/Slo1WT/gamma1, at 30 µM.
Calcium-activated potassium channel subunit alpha-1 (Homo sapiens) + Leucine-rich repeat-containing protein 26 (Homo sapiens), sequence (Q2I0M4 whole entry, looked up, one chain of several): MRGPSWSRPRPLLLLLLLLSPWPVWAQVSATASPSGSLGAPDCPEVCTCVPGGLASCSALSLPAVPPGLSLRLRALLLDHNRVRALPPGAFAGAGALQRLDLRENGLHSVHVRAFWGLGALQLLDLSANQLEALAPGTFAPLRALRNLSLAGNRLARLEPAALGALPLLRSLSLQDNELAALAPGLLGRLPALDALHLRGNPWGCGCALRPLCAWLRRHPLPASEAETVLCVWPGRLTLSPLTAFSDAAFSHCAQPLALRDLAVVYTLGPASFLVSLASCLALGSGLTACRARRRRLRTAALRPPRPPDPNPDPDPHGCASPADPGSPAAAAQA
In a further assay the test system is R275C. The assay is described as above. The note with it: U2OS BacMam BK variants, at 30 µM.
In another assay the test system is R275C/beta1. The description is as above. The note with it: U2OS BacMam BK variants, at 30 µM.
The subject of another assay is R275C/beta2Delta. Described as above. The note with it: U2OS BacMam BK variants, at 30 µM.
The next assay concerns R275C/beta4. The assay is described as above. The note with it: U2OS BacMam BK variants, at 30 µM.
A further assay concerns R275C/Slo1WT/beta2. The assay is described as above. Particulars: U2OS BacMam BK variants, at 30 µM.
Assay [5] can be described thus: P. berghei load reduction in hepatocytes – cell-based, HepG2, luciferase luminescence, HepG2 viability, primary screen (AID 624349; in the data active = parasite load remaining mostly below about 12%, no sharp cut-off; inactive = mostly above about 10%;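 note: 100% = mean of DMSO negative control wells on the same plate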). The note with it: P. berghei liver stage in HepG2, luciferase luminescence, concentration not given here; parasite load remaining: stronger effect = lower value; viability: measured here: HepG2 viability without parasites.
A short description of assay [6]: signal quenchers or enhancers, Cy5 substrate/SSB – biochemical, NIH Clinical Collection, E. coli SSB, artefact control for HCV NS3 helicase inhibitor project (AID 743268; call rule not given here). Particulars: Cy5-oligo bound E. coli SSB, fluorescence interference.
Assay [7] concerns Hepatitis C virus NS3 helicase. Description: blockers of NS3h binding to DNA – biochemical, fluorescence polarization, NIH Clinical Collection, primary screen (AID 743270; call rule not given here). The note with it: NS3 helicase binding to Cy5-dT15 DNA, stronger effect = higher value, concentration not given here. On the technique in general: Polarisation of emitted light reports the rotation of a fluorescent probe.

In assay [8] the target is Single-stranded DNA-binding protein (Escherichia coli (strain K12)) (UniProt P0AGE0). Description: SSB-ssDNA binding inhibitors – biochemical, fluorescence polarization, NIH Clinical Collection, counter-screen for HCV NS3 helicase inhibitor project (AID 743271; in the data active = inhibition above about 28%). Particulars: E. coli SSB-DNA binding, stronger effect = higher value, concentration not given here.
Assay [9] is described as follows: compounds distorting NS3 helicase fluorescence signal – biochemical, NIH Clinical Collection, artefact control for HCV NS3 helicase inhibitor project (AID 743272; call rule not given here;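 note: HCV NS3 helicase with a Cy5 labelled single stranded DNA probe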). Particulars: fluorescence interference counterscreen, HCV NS3 helicase assay; stronger effect = lower value. In general terms: The purpose of a counterscreen is to sort out artefacts and off-target activity.
Assay [10] is described as follows: EMT-state selective cytotoxicity in co-culture – imaging, PC-3E GFP, TEM4-18 mCherry, primary screen (AID 1345086;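 active = compounds killing one labelled cell type while sparing the other, by normalised counts and ratio limits, not self-fluorescent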;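 for all read-outs here: cells exposed to compound for 72 h before imaging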;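 for red/green cell ratio (normalised): normalised mesenchymal count divided by normalised epithelial count so high means epithelial killing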). Particulars: PC-3E GFP / TEM4-18 mCherry co-culture, imaging cell counts, at 1 µM; for red/green cell ratio (normalised): actives lie on both sides, counts scaled to control wells, 1 = unselective.
Where [11] appears, read: stronger effect = lower value, cell number ratio, induced over uninduced.
[12] abbreviates: measured here: relative caspase fold change +Dox/-Dox.
The mark [13] stands for this setting: measured here: total cells with miR-34 induction, stronger effect = lower value.
The mark [14] stands for this setting: measured here: total cells without miR-34 induction.
Where [15] appears, read: MELAS cybrid survival, CellTiter-Glo 48 h, stronger effect = higher value.
Setting [16] is: Rieske KO mouse fibroblast survival, CellTiter-Glo 72 h.
[17] abbreviates: measured here: epithelial PC-3E GFP cell survival.
The mark [18] stands for this setting: measured here: mesenchymal TEM4-18 mCherry cell survival.

For the compound `CN1[C@@H]2CCC[C@H]1CC(NC(=O)c1nn(C)c3ccccc13)C2` (stereo not given in full), the mean signal in [1] is 239 (inactive). Besides, the figures for the fold change in assay [2] (setting [11]) and in assay [2] (setting [12]) were 0.964 (inactive) and 1.59, respectively. Besides, the results for the cell count in [2] (setting [13]) and in assay [2] (setting [14]) were 10200 and 10600, respectively. The z-score in assay [3] (setting [15]) is 0.342 (inactive) and -0.62 (inactive); in assay [3] (setting [16]) it was 0.00777 and -1.31. For the same compound, the log fold change Tl+ flux in the assay with F380Y is 0.0826 (inactive); in the assay with F380Y/beta1 it was 0.016 (inactive); in the assay with F380Y/beta2Delta, 0.036 (inactive); in the assay on F380Y/beta4, 0.0312 (inactive); in [4] it was 0.00528 (inactive); with R275C it was -0.0264 (inactive). In addition, the log fold change Tl+ flux was 0.0105 (inactive) in the assay on R275C/beta1, 0.0242 (inactive) in the assay on R275C/beta2Delta, 0.0148 (inactive) in the assay on R275C/beta4 and 0.0272 (inactive) with R275C/Slo1WT/beta2.
For orientation: viability means a read-out of living cells in per cent, often relative to untreated cells. As usually defined, the inhibition is the drop in the measured response relative to a control, in per cent. `Cc1cc2c(s1)Nc1ccccc1N=C2N1CCN(C)CC1`: the parasite load remaining in assay [5] is 58.8% (inactive) and 82.2% (inactive) and 32.6% (inactive). Further, the viability in [5] was 151% and 67.6% and 138%. Further, the fluorescence ratio was 1.04 (inactive) in [6] and 1 (inactive) in assay [9]. For the same compound, the inhibition was -1.19% (inactive) in assay [7] and -3.18% (inactive) in assay [8]. In addition, the mean signal in assay [1] was 245 (inactive). Besides, the z-score in [3] (setting [15]) was -0.362 (inactive) and 0.328 (inactive) and 0.46 (inactive); in [3] (setting [16]), 0.469 and -0.59 and 1.26. For the same compound, the log fold change Tl+ flux was 0.136 (active) in the assay on F380Y; 0.0857 (inactive) with F380Y/beta1; 0.0704 (inactive) with F380Y/beta2Delta; 0.111 (active) in the assay on F380Y/beta4; -0.004 (inactive) in [4]; -0.00393 (inactive) with R275C. Moreover, the log fold change Tl+ flux was 0.000391 (inactive) with R275C/beta1, -0.0244 (inactive) in the assay with R275C/beta2Delta, -0.0479 (inactive) in the assay with R275C/beta4 and 0.0472 (inactive) in the assay with R275C/Slo1WT/beta2.
As to `CNCC[C@H](Oc1cccc2ccccc12)c1cccs1`, the parasite load remaining in [5] is 36.5% (inactive) and 51.1% (inactive) and -0.135% (inactive). Further, the viability in [5] was 101% and 64.7% and 0.245%. Also, the fluorescence ratio in assay [6] is 0.96 (inactive) and 0.95 (inactive); in [9], 0.93 (inactive) and 0.89 (inactive). The inhibition was 1.19% (inactive) and -5.46% (inactive) in assay [7]; 2.98% (inactive) and -4.33% (inactive) in assay [8]. Further, the mean signal in [1] was 220 (inactive). The red/green cell ratio (normalised) in assay [10] was 0.93 (inactive). The normalised cell number in [10] (setting [17]) was 1.07; in assay [10] (setting [18]) it was 1. Also, the fold change in assay [2] (setting [11]) is 0.93 (inactive); in assay [2] (setting [12]), 4.69. Further, the cell count in assay [2] (setting [13]) turned out to be 10400; in assay [2] (setting [14]), 11200. Moreover, the log fold change Tl+ flux in the assay with F380Y was -0.075 (inactive); in the assay with F380Y/beta1 it was -0.085 (inactive); with F380Y/beta2Delta it was 0.0364 (inactive); in the assay with F380Y/beta4, -0.0361 (inactive); in assay [4] it was 0.0212 (inactive); with R275C it was 0.0449 (inactive). The log fold change Tl+ flux was 0.207 (active) with R275C/beta1, 0.066 (inactive) in the assay with R275C/beta2Delta, 0.129 (active) in the assay on R275C/beta4 and 0.0145 (inactive) in the assay with R275C/Slo1WT/beta2.
On to `CCN(CC)CC#CCOC(=O)C(O)(c1ccccc1)C1CCCCC1` (stereo not given), for which the fluorescence ratio in assay [6] was 1.01 (inactive); in [9] it was 0.97 (inactive). The inhibition in assay [7] was -5.91% (inactive); in [8], 1.05% (inactive). Also, the mean signal in assay [1] is 265 (inactive). For the same compound, the red/green cell ratio (normalised) in assay [10] is 1.02 (inactive). The normalised cell number stood at 1.13 in assay [10] (setting [17]) and 1.14 in assay [10] (setting [18]). Moreover, the z-score was -0.351 (inactive) and 0.357 (inactive) in assay [3] (setting [15]); 0.474 and 0.0643 in assay [3] (setting [16]). The log fold change Tl+ flux in the assay on F380Y was -0.0501 (inactive); with F380Y/beta1 it was -0.0697 (inactive); with F380Y/beta2Delta, -0.0326 (inactive); with F380Y/beta4, 0.0257 (inactive); in [4], -0.0619 (inactive); with R275C, -0.105 (active). The log fold change Tl+ flux in the assay with R275C/beta1 was -0.00047 (inactive); in the assay on R275C/beta2Delta, -0.0198 (inactive); in the assay with R275C/beta4, 0.205 (active); in the assay on R275C/Slo1WT/beta2 it was -0.0121 (inactive).

Values taken from PubChem BioAssay.
